From PubChem BioAssay AID602143 (Vanderbilt Specialized Chemistry Center, 2011)
Values without a mark were called inactive. Rule as the data show it: active = remaining activity below about 50%; inactive = the rest.

These molecules were tested against Phospholipase D2 (Homo sapiens) (UniProt O14939) (assay: cellular phospholipase D2 activity inhibition – cell-based, HEK293, single concentration (AID 602143;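 also: tested at 200 nM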)). Settings: HEK293 cellular PLD2 activity, percent of control; hits give low values.
Phospholipase D2 (Homo sapiens), sequence (O14939 whole entry, looked up): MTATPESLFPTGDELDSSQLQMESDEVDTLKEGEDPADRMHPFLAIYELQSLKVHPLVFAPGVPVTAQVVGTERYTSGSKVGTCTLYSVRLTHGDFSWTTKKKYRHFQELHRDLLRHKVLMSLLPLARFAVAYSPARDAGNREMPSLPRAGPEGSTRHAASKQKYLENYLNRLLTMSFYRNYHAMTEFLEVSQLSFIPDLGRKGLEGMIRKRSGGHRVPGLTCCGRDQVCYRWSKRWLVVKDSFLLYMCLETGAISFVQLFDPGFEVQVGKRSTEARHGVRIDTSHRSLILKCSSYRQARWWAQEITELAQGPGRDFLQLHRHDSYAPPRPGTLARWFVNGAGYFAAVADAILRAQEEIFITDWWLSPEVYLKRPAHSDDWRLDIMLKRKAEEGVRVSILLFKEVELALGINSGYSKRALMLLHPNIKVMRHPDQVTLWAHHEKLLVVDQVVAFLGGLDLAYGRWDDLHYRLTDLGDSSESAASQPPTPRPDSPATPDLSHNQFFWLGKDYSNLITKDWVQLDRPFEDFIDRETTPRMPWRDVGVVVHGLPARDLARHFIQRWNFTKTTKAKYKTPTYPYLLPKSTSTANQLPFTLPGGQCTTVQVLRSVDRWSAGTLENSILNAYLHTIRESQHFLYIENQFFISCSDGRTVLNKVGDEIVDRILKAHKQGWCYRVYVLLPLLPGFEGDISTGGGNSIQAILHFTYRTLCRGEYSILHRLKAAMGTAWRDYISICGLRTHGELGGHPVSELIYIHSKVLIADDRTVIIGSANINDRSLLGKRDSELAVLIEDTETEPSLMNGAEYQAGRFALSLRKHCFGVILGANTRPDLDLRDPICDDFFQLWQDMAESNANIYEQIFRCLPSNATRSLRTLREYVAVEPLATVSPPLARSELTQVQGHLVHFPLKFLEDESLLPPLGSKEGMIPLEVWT
Phospholipase D2 (Homo sapiens), sequence (O14939 whole entry, looked up): as above

Row | Compound | remaining activity [%]
1 | O=C(NCCN1CCC(n2c(=O)[nH]c3ccccc32)CC1)c1cc2ccccc2c2c1ccc1ccccc12 | 76.6
2 | O=C1c2ccccc2C(=O)N1CCN1CCC(n2c(=O)[nH]c3ccccc32)CC1 | 87.7
3 | O=C(NCCN1CCN(c2ccncc2)CC1)c1ccc(Cl)cc1 | 116
